Measurements as given in PubChem BioAssay AID720534 (National Center for Advancing Translational Sciences (NCATS), 2013).
Hit rate of the full screen: of about 1,600 compounds, about 990 (62%) were called active. Inconclusive results (about 30%) are left out. Calls follow the shape of the dose curve; as a rule, active = well fitted inhibition curve with a large enough effect; inconclusive = small, poorly fitted or top-dose-only effect; inactive = no such curve, though single readings can be large or run the other way. The set was probably picked from earlier hits. These entries were drawn from the full list.

Assay: qHTS for Inhibitors of TGF-b: Confirmation of Cherry Picks; also: nearly all actives have a fitted effect of over 65% in size
Conditions: HepG2 CAGA-GFP TGF-b reporter, GFP fluorescence, 18 h, cells stimulated with TGF-beta, 500 pg/mL; series mostly up to 46.1 µM; activity, negative = inhibition: at the top concentration
Source text: TGF-b is a main component in the TGF-b signaling pathway which plays diverse roles in cellular and development pathways. TGF-b is mediated through transcription factors called "Smads". Although the Smad-dependent pathway is the primary canonical TGF-b signaling mode, TGF-b1 can also activate alternative signaling pathways, including those involving MAPK (ERK, JNK and p38). This interaction may mediate or enhance Smad-dependent responses, or can exert Smad-independent effects. The complexity of this signaling cascade allows the TGF-b superfamily to perform unique, overlapping or redundant functions. We believe that targeting the TGF-beta pathway at the Smad-transcription factor level may eliminate the consequences of disrupting the entire pathway and offer specificity without affecting other signaling pathways. Smad3 is the primary transducer of TGF-b's signals and Smad3 regulates many functions attributed to TGF-b signaling. We hypothesize that Smad3 inhibitors will selectively eliminate Smad3-specific TGF-beta signals without undesired off-target effects. We aim to identify Smad3-small molecule antagonists using a quantitative high throughput screening (qHTS) approach. In this assay, hits identified from the primary screen were re-tested. MH087449NIH Chemical Genomics Center [NCGC] NIH Molecular Libraries Probe Centers Network [MLPCN] MLPCN Grant: MH087449 Assay Submitter (PI): Sushil Rane, National Institute of Diabetes and Kidney Diseases
Suspensions of trypsinized HEPG2 CAGA-GFP cells were dispensed into white, tissue culture-treated, solid 1536-well plates at 5uL/well (1000 cells/well final concentration) in DMEM medium supplemented with 1% FBS. Plates were incubated at 37 degrees C for 2 hours, after which 23 nL of compounds or DMSO were delivered to each well using a pin tool. One uL of recombinant TGF-beta in DMEM (1% FBS) was then dispensed (500 pg/mL final concentration), and plates were incubated at 37 degrees C for 18 hours. The plates were measured on an Acumen eX3 Explorer plate reader for GFP fluorescence (ex488/em500-530). GFP values were calculated by determining the mean GFP fluorescence of individual cells, and compiling these values for each well to determine a total well GFP signal. The %Activity was determined from the corrected fluorescence values. A titration of the known TGF-B inhibitor SB431542 was included to monitor plate performance, while unstimulated HEPG2 (-TGF-B) control wells were used to normalize %Activity of identified inhibitors; unstimulated wells corresponded to 100%Activity (full inhibition), while stimulated cell controls (+DMSO) were used to normalize 0%Activity (no inhibition). Concentration-response curves were fitted to the signals arising from the resulting fluorescence. The concentration-effect curves were then classified based on curve quality (r2), response magnitude and degree of measured activity, and compounds were subsequently categorized based on their curve class.
Potency is read from the fitted curve at half-maximal effect.

| Structure (SMILES) | Potency | activity, negative = inhibition |
| --- | --- | --- |
| CCC(C)N1C(=O)S/C(=C/c2ccc(Sc3nc4ccccc4[nH]3)o2)C1=O (stereo not given) | 5.17 µM (active) | – |
| COc1cc(/C=C2\Oc3ccc(C#Cc4ccc(O)cc4)cc3C2=O)cc(OC)c1 | 6.51 µM (active) | – |
| COc1ccc2nc(N3CCN(C(=O)c4ccc([N+](=O)[O-])o4)CC3)sc2c1 | 20.6 µM (active) | – |
| Cc1cccc(-c2nc(Nc3ccc(O)cc3)c3ccccc3n2)c1 | 18.4 µM (active) | – |
| CCCOc1ccccc1C1CC(=O)Nc2cc3c(cc21)OCO3 (stereo not given) | 8.2 µM (active) | – |
| OCC1OC(n2cnc3c(N4CCCC4)ncnc32)C(O)C1O (stereo not given) | 2.59 µM (active) | – |
| O=C(NC1=CC(=O)c2ccccc2C1=O)c1ccccc1 | 5.17 µM (active) | – |
| COc1cccc2sc(N(CCCN(C)C)C(=O)CCS(=O)(=O)c3ccccc3)nc12 | 3.26 µM (active) | – |
| CN(C)c1nc(N)nc(CSc2nnnn2-c2cccc3ccccc23)n1 | 7.31 µM (active) | – |
| COC(=O)COc1cccc2c(=O)n(CC(=O)NCc3ccccc3)ccc12 | – | -17.8% (inactive) |
| CCOc1ccc(CCN2C(=S)N([C@@H](CC(C)C)CN3CCC[C@@H]3CN3C(=S)NC[C@@H]3Cc3ccc(O)cc3)C[C@@H]2CC(C)C)cc1 | 18.4 µM (active) | – |
| OCCCNc1nccc(-c2cc(Nc3cccc(Cl)c3)ncn2)n1 | 0.411 µM (active) | – |
| CCCOc1ccc(F)cc1-c1cc(C(=O)Nc2ccc(F)c(Cl)c2)[nH]n1 | 20.6 µM (active) | – |
| CC(=O)c1cccc(-c2cnc3c(NC=O)cc(-c4ccc(N(C)C)cc4)cn23)c1 | 7.31 µM (active) | – |
| Cc1ccc(S(=O)(=O)Nc2nc3ccccc3nc2N2CCc3ccccc3C2)cc1 | 18.4 µM (active) | – |
| S=C(NCC1COc2ccccc2O1)Nc1ccc(Br)cc1 (stereo not given) | 18.4 µM (active) | – |
| Cc1cccc(NS(=O)(=O)c2ccc(-c3cnc(C4CC4)o3)cc2)c1 | 16.4 µM (active) | – |
| COc1ccc(CC(=O)Nc2ccccc2NC(=O)c2ccco2)cc1OC | – | -18% (inactive) |
| Oc1c(CN2CCN(c3ccc(F)cc3)CC2)cc(Cl)c2cccnc12 | 6.51 µM (active) | – |
| Cc1cccc(CS(=O)(=O)c2ncc(Cl)c(C(=O)Nc3ccc(F)cc3)n2)c1 | 5.17 µM (active) | – |
| COc1ccc(-c2onc(C)c2-c2ccc3c(c2)OCCO3)c(O)c1 | 16.4 µM (active) | – |
| CC(=NNC(=S)N1CCCCCC1)c1ccccn1 | 0.651 µM (active) | – |
| Cc1ccc(CN2CC(N3CCC(Cc4ccccc4)CC3)CS2(=O)=O)cc1 (stereo not given) | 20.6 µM (active) | – |
| O=C(Nc1nnc(S(=O)(=O)N2CCCCCC2)s1)c1cccc(Br)c1 | 23.1 µM (active) | – |
| Cc1cccc(NC(=O)c2nc(S(=O)(=O)Cc3ccccc3)ncc2Cl)c1 | 4.11 µM (active) | – |
| c1ccc(-c2cn3c(n2)CCc2ccc4cccnc4c2-3)cc1 | – | -25.2% (inactive) |
| COc1ccc(CNC(=O)C[C@H]2C[C@H](C(=O)N3CCOCC3)[C@@]3(CCC4CCCC4)c4[nH]c5ccc(Cl)cc5c4CCN3C2=O)cc1OC | 4.61 µM (active) | – |
| CC(=O)c1ccc(-c2cnc3c(NC=O)cc(-c4cccc(NS(C)(=O)=O)c4)cn23)cc1 | 0.731 µM (active) | – |

| Structure (SMILES) | Potency | activity, negative = inhibition |
| --- | --- | --- |
| O=C(Nc1ccc(C2CC2(Cl)Cl)cc1)c1cccc([N+](=O)[O-])c1 (stereo not given) | – | -80.8% (inactive) |
| Clc1cccc(Cc2c(-c3cccc(Cl)c3)nc3ccc(Cl)cn23)c1 | 18.4 µM (active) | – |
| O=C(Nc1ccc(Br)cn1)c1ccc([N+](=O)[O-])o1 | 18.4 µM (active) | – |
| Cc1cccc2sc(N(CCCN(C)C)C(=O)CCS(=O)(=O)c3ccccc3)nc12 | 5.17 µM (active) | – |
| O=[N+]([O-])c1ccccc1S(=O)(=O)Nc1cccc2cccnc12 | 13 µM (active) | – |
| COc1ccc(C)cc1S(=O)(=O)N1CCN(S(=O)(=O)c2cc(C(=O)O)ccc2C)CC1 | – | -6.42% (inactive) |
| Cc1oc2c(F)c(F)c(F)c(F)c2c1S(=O)(=O)Nc1cccc(C(F)(F)F)c1 | 20.6 µM (active) | – |
| Cc1ccnc(NC(=O)C2CCN(S(=O)(=O)c3c(C)c(C)cc(C)c3C)CC2)c1 | 7.31 µM (active) | – |
| Clc1ccc2c(c1)C1=C(C(c3ccncc3)O2)C(c2ccc(Br)cc2)n2ncnc2N1 (stereo not given) | 2.31 µM (active) | – |
| COc1cc(NC(=O)COC(=O)c2ccc([N+](=O)[O-])s2)cc(OC)c1OC | 23.1 µM (active) | – |
| Cc1nc(/N=C(\N)NC(=O)NC2CCCCC2)nc2ccccc12 | 11.6 µM (active) | – |
| COc1cc(NC(=O)c2[nH]cnc2C(N)=O)cc(C(=O)Nc2cccc(C(F)(F)F)c2)c1 | 16.4 µM (active) | – |
| CN(C)CCNC(=O)c1ccc(Cl)c2cc3ccccc3nc12 | 3.26 µM (active) | – |
| Cn1c(=O)n(C)c2cc(S(=O)(=O)N3CCCc4ccccc43)ccc21 | – | -40.6% (inactive) |
| CCN(CC)C(=O)C1=C(C)N(Cc2ccc(C(C)(C)C)cc2)C(=O)C(CC(=O)NCc2cccc3ccccc23)C1 (stereo not given) | 14.6 µM (active) | – |
| COc1ccc(C(=O)c2c3ccc([N+](=O)[O-])cc3[n+]([O-])n2CCCN)cc1 | 18.4 µM (active) | – |
| CN(c1ccccc1)S(=O)(=O)c1ccc(C(=O)N2CCN(c3ccccc3Cl)CC2)cc1 | 5.8 µM (active) | – |
| O=C(Nc1ccc(Cl)cc1)Nc1nnc(/C=C/c2ccccc2)s1 | – | -28.9% (inactive) |
| O=C(/C(=C/c1cccc(Cl)c1)c1nc2ccccc2[nH]1)c1ccccc1 | 2.91 µM (active) | – |
| Cc1nn(-c2ccccc2)c(C)c1/C=N/NC(=O)CSc1nc2ccccc2c(=O)n1-c1ccccc1 | 2.31 µM (active) | – |
| CCOC(=O)C1=C(N)N(c2ccc(C)cc2)C2=C(C(=O)CCC2)C1c1cccs1 (stereo not given) | 23.1 µM (active) | – |
| Clc1ccc(Nc2nc(-c3cccs3)cs2)nc1 | 13 µM (active) | – |
| CN(C)c1nc(=Nc2cccc(Cl)c2)ss1 | 5.17 µM (active) | – |
| COC(=O)N/N=C/c1cn(CCCOc2ccc(C)cc2)c2ccccc12 | 14.6 µM (active) | – |
| COc1cc(CC(=O)Nc2nc(-c3ccc(F)c(F)c3)cs2)cc(OC)c1OC | 11.6 µM (active) | – |
| COc1cc(NC(=O)c2ccccc2NS(=O)(=O)c2ccc(Cl)s2)cc(OC)c1 | 5.8 µM (active) | – |
| c1ccc2cc3c(NCCN4CCOCC4)ccnc3cc2c1 | 18.4 µM (active) | – |
